For 59 compounds, Potency and activity, negative = inhibition results are on record in PubChem BioAssay AID1347417 (National Center for Advancing Translational Sciences (NCATS), 2020).

The structures appear in SMILES notation. The whole screen tested about 120,000 compounds, of which about 5,300 (4.4%) were called active. Entries that show only a call come without a potency. Not shown: some 22% with an inconclusive outcome. For the sample, actives were picked, then their nearest neighbours and some compounds at random. Values without a mark were called inactive. Calls follow the shape of the dose curve; as a rule, active = well fitted inhibition curve with a large enough effect; inconclusive = small, poorly fitted or top-dose-only effect; inactive = no such curve, though single readings can be large or run the other way.
Potency is read from the fitted curve at half-maximal effect.

The nature of the assay: qHTS Primary assay for Inhibitors of Plasmodium falciparum Dd2 growth in vitro. Also: nearly all actives have a fitted effect of over 65% in size. The note with it: P. falciparum Dd2 growth, SYBR Green, 72 h; series mostly up to 28.9 µM. The source says: Malaria, a parasitic disease spread to humans through the bite of a Plasmodium infected Anopheles mosquito, continues to be a global health burden affecting millions of people, with an estimated 228 million cases and 405,000 deaths in 2018. Concerns about safety and limitations of current antimalarial treatments strongly emphasize the need to develop new therapeutic options. The scarce number of chemotypes and validated drug targets with efficacy against the liver stage, have hindered development of new antimalarials. To address this, a chemoprophylactic drug discovery effort was conducted through a combined phenotypic high-throughput asexual blood stage and liver stage screen, providing a robust foundation to identify liver-stage active lead chemotypes. Compounds were initially screened against Plasmodium falciparum Dd2 strain parasites using a in vitro SYBRGreen-1 based 72 hr proliferation assay to identify novel chemotypes to advance to liver stage assays. NIH/NCATS Early Translation Branch Assay Submitter (PI): Anton Simeonov Ph.D.
Malaria-vivax Assay Protocol: PROTOCOL TABLE (as described by Inglese et al., 2007) SEQUENCE No. (e.g., 1, 2, 3, etc.); […] (e.g., Cells, Incubation, Reagent, etc.); VALUE; DESCRIPTION SEQUENCE, Parameter, Description 1; Reagent; 3 uL complete malaria growth medium, 1536 TC treated Black clear bottom plate 2; Controls; 23 nL positive control artesunate (300 nM final) to column 1; Neutral control DMSO to columns 2-4 3; Compound; 23 nL of compounds in dose response concentration (29 uM to 0.5 nM final) 4; Reagent; 5 uL malaria infected red blood cells (2.5% hematocrit final, 0.3% parasitemia 5; Time; 72 hours at 37C (5% O2, 5% CO2, 90% N2; 95% Rh) 6; Reagent; 2 uL lysis buffer/SYBRGreen-1, 25 sec shake immediately following dispense 7; Time; ~16 hours at 37C (5% O2, 5% CO2, 90% N2; 95% Rh) 8; Detector; EnVision (PerkinElmer) bottom read at 485/14nm excitation and 535/25 nm emission NOTES (numbers refer to sequence above): 1; Complete Malaria Growth Media: 1X RPMI-1640 w/L-glutamine, 5.5g/L Albumax II, 367 uM Hypoxanthine, 25 mM HEPES, 0.25% Sodium Bicarbonate, 35 uM Gentamicin sulfate 2; Controls were added using the Kalypsis Pintool (Wako USA) equipped with 1536 pinhead 3; Compounds were added in a 7-point, titration with a high final concentration of 29 uM by Pintool from seven inter-plate titrations of library plates and two DMSO control plates at the beginning and end (see Yasgar et al., 2008). 4; Red blood cells infected with Plasmodium falciparum Dd2 parasites were used. 6; Lysis buffer: 20 mM Tris-HCl, 10 mM EDTA, 0.16% Saponin, 1.6% Triton-X, 10X SYBR Green. REFERENCE: Inglese J, Shamu CE, Guy RK. 2007. Reporting data from high-throughput screening of small-molecule libraries. Nat Chem Biol. doi:10.1038/nchembio0807-438 Yasgar A, Shinn P, Jadhav A, Auld D, Michael S, Zheng W, Austin CP, Inglese J, Simeonov A. 2008. Compound Management for Quantitative High-Throughput Screening. J Lab Autom 13:79-89. doi:10.1016/j.jala.2007.12.004
For the compound `C=CCNC(=O)N1CCC(C2CCN(Cc3cccc(F)c3F)CC2)C1` (centres undefined), the Potency entry is “inactive”.

For `COCc1nncn1C1CCN(C(=O)c2ccccc2F)CC1`, the Potency entry was “inactive”.

Turning to `COCc1cn([C@H]2CO[C@H]3[C@@H]2OC[C@H]3OC(=O)Nc2cccc(C#N)c2)nn1`, the Potency entry is “inactive”.

Regarding `COc1ccc(-c2nc(C)nc3c2CN([S+](=O)([O-])c2onc(C)c2C)CC3)cc1`, the Potency result is “inactive”.

As for `COc1ccc(C2Cn3nnc(-c4nc(-c5ccc(OC(C)C)cc5)no4)c3CO2)cc1` (centres undefined), the Potency result is “inactive”.

Turning to `CCn1cc(CN2CC[C@H]3C(=O)NCCCCCCN(Cc4ccncc4)[C@@H]3C2)c(C)n1`, the Potency entry was “inactive”.

`CCOc1ccc(C(=O)/C=C/c2cn(CC(O)CN3CCCCCC3)c3ccccc23)cc1` (centres undefined): the Potency was 12.6 µM (active).

`Cc1cccc(-n2ccnc2SCC(=O)Nc2cc(C(F)(F)F)ccc2Cl)c1`: the Potency is 3.55 µM (active).

For `O=C(CCCc1ccccc1)N1CCCC(c2nc(C3CCOCC3)no2)C1` (centres undefined), the Potency result was “inactive”.

As for `O=C(N[C@@H]1CN(Cc2c(F)cccc2F)C[C@H]1CO)c1ccccc1`, the Potency entry was “inactive”.

`CC(C)(C)OC(=O)N1CCC(c2c(C(=O)Nc3ccc4c(c3)OCO4)cnn2-c2ccccc2)CC1`: the Potency is 5.01 µM (active).

As to `COc1ccc(Cl)cc1NC(=O)CSc1nc(=O)[nH]c2c1CCCC2`, the Potency result is “inactive”.

Regarding `Cc1ccccc1C(=O)NCc1nnc2ccc(-c3ccccc3)nn12`, the Potency entry is “inactive”.

Regarding `CCOc1ccc(CCNc2nc(-c3ccccc3)no2)cc1`, the Potency result is “inactive”.

As to `CN(C)C[C@@H]1CN(C)C[C@H]1NC(=O)C1CCC1`, the Potency entry is “inactive”.

For `CCn1ncnc1C(C)NC1CCC2(CCNCC2)CC1` (centres undefined), the Potency result was “inactive”.

As to `COC(=O)c1cnn(-c2ccc(C(=O)Nc3ccc(OC(F)(F)F)cc3)cc2)c1N`, the Potency is 1.58 µM (active).

Regarding `O=C(c1cccs1)N1CC(Oc2ccc(-c3nc(-c4ccccc4)no3)cc2)C1`, the activity, negative = inhibition was 8.59% [at 5.79 µM].

Consider `COC(=O)c1ccccc1NC(=O)C(Cc1ccccc1)N1Cc2ccccc2C1=O` (centres undefined), for which the Potency result is “inactive”.

`COC(=O)c1ccc(NC(=O)c2cccc3c2C(=O)N(C2CCCCC2)C3)cc1`: the Potency result is “inactive”.

As for `O=S(=O)(c1cccs1)N1CCC(OC2CCN(Cc3ccccc3)CC2)CC1`, the Potency was 3.55 µM (active).

Consider `CCN(CCCNC(=O)c1cc2cc3cc(OC)ccc3nc2s1)c1ccccc1`, for which the Potency result was “inactive”.

Regarding `Cc1ccc(C(=O)Nc2ccc3ncnc(N4CCCCC4)c3c2)s1`, the Potency result is “inactive”.

With `CCc1nc2nc(C)cc(Nc3ccc(F)c(Cl)c3)n2n1`, the Potency is 3.55 µM (active).

With `COc1ccc(Nc2ccc3c(n2)CN(Cc2ccccc2C)C(=O)CO3)cn1`, the Potency result is “inactive”.

As to `COc1ccc(C(=O)N2CCCCCCNC(=O)CC2)cn1`, the Potency result was “inactive”.

In the case of `CCN1c2cc(C(=O)Nc3ccc(OC)c(F)c3)ccc2C(=O)N2CCCCC21` (centres undefined), the Potency entry was “inactive”.

As for `COc1cc(=O)n2c(c1C(=O)Nc1cccc(Br)c1)CCCC2`, the Potency result is “inactive”.

With `Cc1noc2c(N3CC[S+](=O)([O-])CC3)cc(-c3ccc(Cl)cc3)nc12`, the Potency entry is “inactive”.

Regarding `O=C(NCc1ccc(F)cc1)N1CCCC(Cc2noc(-c3ccncc3)n2)C1` (centres undefined), the Potency result is “inactive”.

Turning to `Cc1nc2ncccn2c1C(=O)N[C@@H]1CCOC[C@H]1Oc1ccccn1`, the Potency entry was “inactive”.

In the case of `FC(F)(F)CN1C2CCC1CN(c1cncc(Cl)n1)C2`, the Potency entry was “inactive”.

Turning to `COc1ccccc1CNC(=O)c1cc2c(s1)CCN(C(=O)c1ccccc1)C2`, the Potency result was “inactive”.

As to `CCc1nc2ccc(C(=O)N3CCN(c4cccc(Cl)c4)CC3)cc2nc1CC`, the Potency result is “inactive”.

`Cc1cccc(-c2cccc(CN)c2)c1`: the Potency was 11.2 µM (active).

Take `COC1CCN(CC2CCCCCN2C(=O)NCc2ccc(F)cc2)CC1` (centres undefined): the Potency result is “inactive”.

Regarding `CCOc1ccc(C(=O)N2CCCN(C(=O)C3CC3)c3ccccc32)cc1`, the Potency result was “inactive”.

On to `CC(=O)Nc1ccc2nc(SCCOc3cc(C)cc(C)c3)sc2c1`, for which the Potency entry was “inactive”.

On to `C[S+](=O)([O-])N1CC2ON=C(C(=O)O)C2C1` (centres undefined), for which the activity, negative = inhibition is 15.9% [at 44.1 µM].

In the case of `O=C(c1ccc(C(F)(F)F)cc1)N1CCn2c(nn(-c3cccc(Cl)c3)c2=O)C1`, the Potency result is “inactive”.

`Cc1sc2cc(C(=O)N(C)C)[nH]c2c1CN1CCCCC1`: the Potency result is “inactive”.

Take `O=C1COc2ccc(-c3cncnc3)nc2CN1Cc1ccc(F)cc1`: the Potency result was “inactive”.

For `Cc1noc(C)c1-c1cc(-c2ccccc2Oc2ccccc2)cn2cncc12`, the Potency was 5.62 µM (active).

`Cc1noc(-c2ccco2)c1C(=O)NC(C)c1ccccc1` (centres undefined): the Potency entry is “inactive”.

Regarding `CC(C)CN1CCOC[C@H](Oc2ccc(S(C)(=O)=O)cc2)C1`, the Potency result is “inactive”.

In the case of `COc1ccc(N2CC(c3noc(-c4ccc(C(C)(C)C)cc4)n3)CC2=O)cc1` (centres undefined), the Potency entry was “inactive”.

As to `Cc1cccc(-c2noc(CCC(=O)N[C@H]3CC[C@H]3NC3CCCC3)n2)c1`, the Potency result is “inactive”.

For the compound `CC(C)(C)C(=O)N1CCC(c2nn(-c3ccc(F)cc3)c(=O)[nH]2)CC1`, the Potency result was “inactive”.

Consider `COc1ccc(O[C@H]2COCCN(Cc3nccn3C)C2)cc1`, for which the Potency result was “inactive”.

Consider `Cc1ccc(C(=O)N2C[C@@H](Oc3cccnc3)C[C@H]2C(=O)N2CCOCC2)s1`, for which the Potency result is “inactive”.

As for `Cc1cnc(CCNC(=O)Nc2ccccc2F)n1C1CCC1`, the Potency is 4.47 µM (active).

In the case of `COc1ccc(C2c3c(oc4ccccc4c3=O)C(=O)N2Cc2ccc3c(c2)OCO3)cc1` (centres undefined), the Potency entry was “inactive”.

For `CCOc1ccc(NC(=O)C2CCN(S(=O)(=O)c3cc(-c4noc(C)n4)ccc3C)CC2)cc1`, the Potency was 3.98 µM (active).

With `Cc1cc(C)cc(C(=O)N2CC(c3nnc(-c4ccncc4)o3)C3(CCOCC3)C2)c1` (centres undefined), the Potency result was “inactive”.

`CCc1nc2c(=O)n(CC(=O)NCc3ccc(Cl)cc3)nc(C)c2s1`: the Potency result was “inactive”.

On to `CCN1c2cc(C(=O)NC3CCN(Cc4ccccc4)CC3)ccc2C(=O)N2CCCCC21` (centres undefined), for which the Potency was 7.94 µM (active).

For the compound `Cc1ccc(CNC(=O)C2(c3ccc(NS(C)(=O)=O)cc3)CCCCC2)cc1`, the Potency result was “inactive”.

Regarding `CC(=O)NCC1Cn2cccc2CN1Cc1ccccc1` (centres undefined), the Potency result was “inactive”.

Turning to `O=C(NCC1CC1)c1nc2c(o1)CCN(Cc1cccc(F)c1F)CC2`, the Potency entry was “inactive”.
